Assay results from PubChem BioAssay (NCATS).
Results filed as inconclusive are left out. Calls of active or inactive are those of the source. Unless noted, calls come from the whole dose curve; as a rule, active = well fitted curve in the direction sought with a large enough effect; inconclusive = small, poorly fitted or top-dose-only effect, or another doubt; inactive = no such curve, though single readings can be large; an effect the other way counts as inactive or inconclusive.

What was measured:
[1] = target: Lysosomal acid glucosylceramidase (Homo sapiens) (UniProt P04062); experiment: Glucocerebrosidase-p2 (AID 348; in the data active = potency below about 10 µM; note: potency is the fitted concentration of half-maximal effect); conditions: purified GBA, blue fluorogenic substrate, 40 min
Procedure, shortened: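 Normal human glucocerebrosidase (0.2 nM) with blue fluorogenic substrate (80 uM final) in citrate/phosphate pH 5.9 with 10mM sodium taurocholate, 0.01% tween-20; 40 min RT, NaOH/glycine stop; fluorescence Ex 365/Em 440; AC50 from a titration from 0.6 nM upwards.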

[2] = AP1 Signaling Pathway (AID 357; active = well fitted curve in either direction with a large enough effect, not every such curve was filed as active;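 note: ME-180 reporter cells stimulated with EGF at its EC50 level; % is set by controls: 0 for no effect and ±100 for the full control effect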); conditions: ME-180 AP-1-bla reporter, EGF-induced, beta-lactamase ratio, 5 h; at 7.69 µM (top of the series) unless noted
Procedure, shortened: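 Modulation of EGF-driven AP-1 transcription was assessed with a beta-lactamase reporter in ME-180 cells. Compound and EC50 EGF were co-incubated 5 hours at 37 °C before 2.5-hour CCF4 loading at room temperature and dual-emission reading.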

[3] = target: Cytochrome P450 1A2 (Homo sapiens) (UniProt P05177); experiment: p450-cyp1a2 (AID 410; calls by dose curve; note: potency is the fitted concentration of half-maximal effect;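 for activity change, negative = inhibition: -100% = full effect of reference inhibitor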); conditions: recombinant CYP1A2, luciferin-ME demethylation, luminescence; series mostly up to 57 µM
Procedure, shortened: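 20nM CYP1A2, 100uM Luciferin-ME (=Km), 100mM KPO4; cpd 10 min RT; +NADPH regen, 60 min RT; stop/detect 20 min; luminescence. Normalized to furafylline 57 uM = full inhibition.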

[4] = NFAT Signaling Pathway (AID 444; active = well fitted curve in either direction with a large enough effect, not every such curve was filed as active;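 note: carbachol stimulus at about its EC50 of 1 µM final; % is set by controls: 0 for no effect and ±100 for the full control effect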); conditions: Jurkat NFAT-bla M1, carbachol, beta-lactamase ratio, 5 h; at 7.69 µM (top of the series) unless noted
Procedure, shortened: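 Jurkat cells with NFAT-driven β-lactamase reporter and co-expressed M1 receptor, stimulated with carbachol (final 1 uM, ~EC50), compound titration, 5 h at 37 °C. CCF4 loaded 1 h at RT; 460/530 nm ratio gave %activity and AC50.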

[5] = Stat Signaling Pathway (AID 446; active = well fitted curve in either direction with a large enough effect, not every such curve was filed as active;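 note: ME-180 cervical cancer cells given 40 pM IL-6 alongside compound; SIE-controlled beta-lactamase reporter measured as 460/530 nm FRET emission ratio; % is set by controls: 0 for no effect and ±100 for the full control effect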); conditions: ME-180 (cervical carcinoma) SIE beta-lactamase reporter, IL-6 stimulated, 5 h; at 7.69 µM (top of the series) unless noted
Procedure, shortened: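 Overnight-plated ME-180 cells bearing a STAT Inducible Element beta-lactamase reporter; 5 h co-exposure to compound and 40 pM IL-6; values normalized to 300 pM IL-6 and 125 nM JAK inhibitor controls.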

[6] = target: Glucocorticoid receptor (Homo sapiens) (UniProt P04150); experiment: GR-GFP Redistribution (AID 450;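 active = compounds whose dose series gives a full or clear partial fitted curve of increased nuclear translocation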; note: potency is the fitted concentration of half-maximal effect); conditions: U2OS GR-GFP nuclear translocation, laser cytometry, 2 h
[7] = target: Glucocorticoid receptor (Homo sapiens) (UniProt P04150); experiment: GR-EFC Redistribution (AID 451; calls by dose curve; note: potency is the fitted concentration of half-maximal effect); conditions: CHO-K1 GR-EFC translocation, beta-gal luminescence, 2 h
Procedure, shortened: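 CHO-K1 cells expressing nuclear EA and GR-ED fragments of b-gal; compounds titrated up to 46 uM final, 2 h at 37 C. GR nuclear translocation read as complemented b-gal luminescence after 1 h RT detection.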

[8] = target: Mitogen-activated protein kinase 10 (Mus musculus) (UniProt Q61831); experiment: JNK3 AlphaScreen Assay (AID 530; active = well fitted curve in either direction with a large enough effect, not every such curve was filed as active;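 note: kinase came from lysate of stimulated human HepG2 cells; signal reports phosphorylation of biotinylated GST-cJun 1-79 at Ser73 with 10 µM ATP; % is set by controls: 0 for no effect and ±100 for the full control effect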); conditions: JNK3 lysate, c-Jun phosphorylation; series mostly up to 57.1 µM
Procedure, shortened: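 HepG2 lysate (IL-1b/TNFa pre-activated) + biotin-GST-cJun 1-79 + anti-pSer73 cJun; cpd titration, 15 min RT; ATP 10 uM start; Tris pH 7.6, MgCl2, DTT, vanadate; beads in EDTA buffer; AlphaScreen.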

[9] = target: 3',5'-cyclic-AMP phosphodiesterase 4B (Homo sapiens) (UniProt Q07343); experiment: qHTS Assay for Inhibitors of PDE-IV (AID 607; active = well fitted activation curve with a large enough effect in the main read-out, with a control signal flat, not every such curve was filed as active; note: % of control where 0% means no effect); conditions: HEK293 ACTOne CNG channel cells, membrane potential fluorescence; series mostly up to 22.9 µM
Procedure, shortened: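 Live HEK293 cells with a modified cyclic nucleotide-gated (CNG) channel report intracellular cAMP via membrane-potential dye fluorescence (ex 535/em 590 nm). Endogenous PDE-IV was targeted. Compounds were tested at up to 22.9 uM final; RO 20-1724 100 uM served as control.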

[10] = qHTS Assay for Lipid Storage Modulators (AID 1519; calls by dose curve); conditions: Drosophila S3 cells, BODIPY lipid droplet/cell ratio, laser cytometry, cells loaded with oleic acid; for activity change, negative = inhibition: at 57.5 µM (top of the series)
Procedure, shortened: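 Cells seeded at 5,000 per well were treated with compounds over a concentration series and loaded with oleic acid (400 uM, as added). Lipid droplet fluorescence (488 nm excitation, 500-530 nm channel) was read by laser-scanning cytometry and normalized to 20 uM Triacsin C.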

[11] = target: Dual specificity protein kinase CLK4 (Homo sapiens) (UniProt Q9HAZ1); experiment: qHTS Assay for Inhibitors of CDC-like Kinase 4 (Kinase-Glo Assay) (AID 1770); conditions: recombinant Clk4, Kinase-Glo ATP depletion luminescence; series mostly up to 66.7 µM; note: % is set by controls: 0 for no effect and ±100 for the full control effect; nearly all actives have a fitted effect of over 65% in size
Procedure, shortened: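 Luminescent ATP-depletion read-out (Kinase-Glo) after 4.5 h room-temperature reaction of Clk4 (25 nM final) with RS peptide (100 uM) and ATP (1 uM), pH 7.5 Tris buffer with MgCl2 and DTT.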

[12] = target: Dual specificity protein kinase CLK4 (Homo sapiens) (UniProt Q9HAZ1); experiment: qHTS Assay for Inhibitors of CDC-like Kinase 4 (ADP-Glo Assay) (AID 1771); conditions: recombinant CLK4, ADP-Glo luminescence; series mostly up to 80 µM; note: % is set by controls: 0 for no effect and ±100 for the full control effect; nearly all actives have a fitted effect of over 70% in size
Procedure, shortened: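 25 nM Clk4, 100 uM RS peptide, 1 uM ATP (final); 2 mM MgCl2, 0.5 mM EGTA, 2.5 mM DTT, 0.01% Triton X-100; 1 hr RT. ADP-Glo readout: ATP depletion 45 min, conversion/luciferase 30 min, luminescence.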

[13] = target: Dual specificity protein kinase CLK4 (Homo sapiens) (UniProt Q9HAZ1); experiment: qHTS Assay for Inhibitors of CDC-like Kinase 4 (ADP-FP Assay) (AID 1795); conditions: Transcreener ADP fluorescence polarization; series mostly up to 50 µM;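 note: recombinant human CLK4 phosphorylating RS repeat peptide at 1 µM ATP; % is set by controls: 0 for no effect and ±100 for the full control effect; nearly all actives have a fitted effect of over 60% in size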
Procedure, shortened: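 Kinase activity was measured as ADP production using Transcreener orange tracer (4 nM) and ADP antibody (1 ug/mL) fluorescence polarization, with ADP calculated from a calibration curve. The 1 h reaction contained 6.25 nM Clk4, 1 uM ATP and 100 uM RS peptide at pH 7.5 with Mg2+.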

[14] = Primary qHTS for small molecule stabilizers of the endoplasmic reticulum resident proteome: Secreted ER Calcium Modulated Protein (SERCaMP) assay (AID 1508630); conditions: SH-SY5Y GLuc-SERCaMP (Gaussia luciferase released on ER calcium loss) secretion, thapsigargin, luminescence; series mostly up to 38.4 µM; note: % is set by controls: 0 for no effect and ±100 for the full control effect
Procedure, shortened: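 The SH-SY5Y reporter protocol was run at 3 concentrations up to 38.3 uM (primary) or 11 concentrations (follow-up): 16 h compound, 100 nM thapsigargin for 4 h, then extracellular luciferase luminescence.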

[15] = target: Ubiquitin carboxyl-terminal hydrolase 1 (Homo sapiens) (UniProt O94782); experiment: Inhibitors of USP1/UAF1: Pilot qHTS (AID 504865); conditions: purified USP1/UAF1, Ub-rhodamine cleavage fluorescence; series mostly up to 54.9 µM;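 note: rhodamine fluorescence freed from ubiquitin-rhodamine substrate followed over time; top concentration of the series differs between compounds; % is set by controls: 0 for no effect and ±100 for the full control effect; nearly all actives have a fitted effect of over 35% in size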
Procedure, shortened: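 Deubiquitinase activity followed as kinetic rhodamine fluorescence release from 150 nM Ub-Rho. 1 nM USP1/UAF1 with compound, after 15 min room-temperature preincubation, in HEPES pH 7.8 buffer containing TCEP, EDTA, BSA and Tween-20.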

[16] = target: Cytochrome P450 3A4 (Homo sapiens) (UniProt P08684); experiment: qHTS Assay for Activators of Cytochrome P450 3A4 (AID 885); conditions: recombinant CYP3A4, Luciferin-PPXE luminescence, 60 min; series mostly up to 57.1 µM; note: nearly all actives have a fitted effect of over 65% in size
Procedure, shortened: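 Using 20nM recombinant human CYP3A4 in potassium phosphate (200mM), substrate Luciferin-PPXE at 25uM, luminescent luciferin detection followed a 60-min RT NADPH reaction; data scaled to 57 uM ketoconazole.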

[17] = measured here: cell count channel max response
[18] = measured here: lipid channel max response

Sequence of Glucocorticoid receptor (Homo sapiens) (P04150 whole entry, looked up, the tested form may be a part): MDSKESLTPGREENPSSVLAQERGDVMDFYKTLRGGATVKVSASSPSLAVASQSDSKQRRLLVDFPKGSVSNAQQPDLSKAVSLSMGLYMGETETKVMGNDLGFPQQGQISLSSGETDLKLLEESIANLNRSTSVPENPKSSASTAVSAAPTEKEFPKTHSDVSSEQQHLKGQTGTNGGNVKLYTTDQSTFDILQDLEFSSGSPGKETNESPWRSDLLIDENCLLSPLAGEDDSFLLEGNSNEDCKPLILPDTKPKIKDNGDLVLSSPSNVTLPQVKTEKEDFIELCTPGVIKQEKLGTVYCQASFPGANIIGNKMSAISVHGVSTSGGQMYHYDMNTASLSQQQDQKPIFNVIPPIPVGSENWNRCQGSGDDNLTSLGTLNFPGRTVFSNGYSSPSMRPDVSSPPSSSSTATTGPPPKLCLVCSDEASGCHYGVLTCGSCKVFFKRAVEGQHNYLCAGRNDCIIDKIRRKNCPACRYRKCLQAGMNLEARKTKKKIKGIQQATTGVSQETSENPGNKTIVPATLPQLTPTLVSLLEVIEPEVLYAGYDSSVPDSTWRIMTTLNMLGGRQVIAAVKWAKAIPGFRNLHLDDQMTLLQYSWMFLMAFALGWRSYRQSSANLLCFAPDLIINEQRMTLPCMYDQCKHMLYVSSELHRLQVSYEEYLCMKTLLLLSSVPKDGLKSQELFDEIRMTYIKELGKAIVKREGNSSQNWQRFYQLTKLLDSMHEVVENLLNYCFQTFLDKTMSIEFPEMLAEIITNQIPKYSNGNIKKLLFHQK
Sequence of Cytochrome P450 1A2 (Homo sapiens) (P05177 whole entry, looked up): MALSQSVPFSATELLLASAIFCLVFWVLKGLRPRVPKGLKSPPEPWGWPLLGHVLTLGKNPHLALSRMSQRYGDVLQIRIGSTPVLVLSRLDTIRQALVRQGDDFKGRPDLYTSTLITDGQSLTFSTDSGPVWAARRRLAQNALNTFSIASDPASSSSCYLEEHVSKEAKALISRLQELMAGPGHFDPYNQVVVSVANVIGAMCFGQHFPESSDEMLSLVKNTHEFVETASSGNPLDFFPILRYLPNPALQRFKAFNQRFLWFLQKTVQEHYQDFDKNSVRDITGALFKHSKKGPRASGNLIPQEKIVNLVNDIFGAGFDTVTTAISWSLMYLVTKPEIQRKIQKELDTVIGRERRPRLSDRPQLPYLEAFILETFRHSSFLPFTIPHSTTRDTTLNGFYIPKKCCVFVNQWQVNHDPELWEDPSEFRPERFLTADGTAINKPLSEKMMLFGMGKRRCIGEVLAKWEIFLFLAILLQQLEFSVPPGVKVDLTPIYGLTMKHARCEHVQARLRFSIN
Sequence of Ubiquitin carboxyl-terminal hydrolase 1 (Homo sapiens) (O94782 whole entry, looked up): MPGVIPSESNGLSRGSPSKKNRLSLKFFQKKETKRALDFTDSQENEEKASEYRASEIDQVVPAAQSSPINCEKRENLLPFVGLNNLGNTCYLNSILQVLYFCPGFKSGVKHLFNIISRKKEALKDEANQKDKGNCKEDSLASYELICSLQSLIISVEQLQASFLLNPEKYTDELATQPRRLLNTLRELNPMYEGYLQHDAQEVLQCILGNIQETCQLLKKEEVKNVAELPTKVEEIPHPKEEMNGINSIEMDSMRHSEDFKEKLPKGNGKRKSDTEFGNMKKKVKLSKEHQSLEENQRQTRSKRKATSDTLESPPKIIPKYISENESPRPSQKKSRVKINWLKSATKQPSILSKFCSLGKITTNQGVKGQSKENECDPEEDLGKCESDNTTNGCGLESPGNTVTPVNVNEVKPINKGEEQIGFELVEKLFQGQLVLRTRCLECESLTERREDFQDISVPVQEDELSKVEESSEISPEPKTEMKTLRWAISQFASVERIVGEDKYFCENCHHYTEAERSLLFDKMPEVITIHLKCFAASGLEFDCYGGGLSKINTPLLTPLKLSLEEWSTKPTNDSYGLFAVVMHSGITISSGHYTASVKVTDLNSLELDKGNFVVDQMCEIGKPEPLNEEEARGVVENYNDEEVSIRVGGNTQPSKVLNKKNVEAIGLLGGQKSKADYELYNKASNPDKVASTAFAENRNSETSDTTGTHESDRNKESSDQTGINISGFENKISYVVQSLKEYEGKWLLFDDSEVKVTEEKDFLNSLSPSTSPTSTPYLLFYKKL
Sequence of 3',5'-cyclic-AMP phosphodiesterase 4B (Homo sapiens) (Q07343 whole entry, looked up): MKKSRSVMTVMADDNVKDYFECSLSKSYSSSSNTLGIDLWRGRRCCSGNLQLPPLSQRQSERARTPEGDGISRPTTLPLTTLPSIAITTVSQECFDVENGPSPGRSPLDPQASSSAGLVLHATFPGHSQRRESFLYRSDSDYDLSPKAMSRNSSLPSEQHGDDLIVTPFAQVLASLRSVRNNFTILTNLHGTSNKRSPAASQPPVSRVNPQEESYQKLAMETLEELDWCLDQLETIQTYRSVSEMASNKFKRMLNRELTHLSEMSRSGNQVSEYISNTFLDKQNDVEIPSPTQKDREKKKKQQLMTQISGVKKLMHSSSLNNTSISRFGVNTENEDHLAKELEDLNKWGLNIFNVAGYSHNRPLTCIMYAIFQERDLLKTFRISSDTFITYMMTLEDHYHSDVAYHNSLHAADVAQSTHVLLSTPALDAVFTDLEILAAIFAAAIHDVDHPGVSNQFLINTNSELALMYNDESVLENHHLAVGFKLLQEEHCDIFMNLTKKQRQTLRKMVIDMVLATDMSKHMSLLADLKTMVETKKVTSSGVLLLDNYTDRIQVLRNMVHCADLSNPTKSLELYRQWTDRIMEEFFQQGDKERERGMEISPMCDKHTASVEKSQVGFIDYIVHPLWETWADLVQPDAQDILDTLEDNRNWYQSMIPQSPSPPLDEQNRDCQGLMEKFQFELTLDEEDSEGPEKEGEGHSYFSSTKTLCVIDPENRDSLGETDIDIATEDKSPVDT
Sequence of Cytochrome P450 3A4 (Homo sapiens) (P08684 whole entry, looked up): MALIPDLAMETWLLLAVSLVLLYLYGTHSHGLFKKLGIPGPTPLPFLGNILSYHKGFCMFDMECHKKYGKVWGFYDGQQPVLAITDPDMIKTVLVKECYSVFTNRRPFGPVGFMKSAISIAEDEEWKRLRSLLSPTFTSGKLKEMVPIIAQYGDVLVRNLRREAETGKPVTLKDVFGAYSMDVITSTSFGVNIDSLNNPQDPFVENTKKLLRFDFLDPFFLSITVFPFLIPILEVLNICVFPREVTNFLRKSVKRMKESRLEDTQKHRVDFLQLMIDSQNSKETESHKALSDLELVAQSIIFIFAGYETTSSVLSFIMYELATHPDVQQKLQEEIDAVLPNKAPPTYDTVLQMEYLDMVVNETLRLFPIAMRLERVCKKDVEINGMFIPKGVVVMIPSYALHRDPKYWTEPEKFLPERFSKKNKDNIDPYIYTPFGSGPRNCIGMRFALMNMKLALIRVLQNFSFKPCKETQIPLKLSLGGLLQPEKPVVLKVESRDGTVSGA
Sequence of Lysosomal acid glucosylceramidase (Homo sapiens) (P04062 whole entry, looked up): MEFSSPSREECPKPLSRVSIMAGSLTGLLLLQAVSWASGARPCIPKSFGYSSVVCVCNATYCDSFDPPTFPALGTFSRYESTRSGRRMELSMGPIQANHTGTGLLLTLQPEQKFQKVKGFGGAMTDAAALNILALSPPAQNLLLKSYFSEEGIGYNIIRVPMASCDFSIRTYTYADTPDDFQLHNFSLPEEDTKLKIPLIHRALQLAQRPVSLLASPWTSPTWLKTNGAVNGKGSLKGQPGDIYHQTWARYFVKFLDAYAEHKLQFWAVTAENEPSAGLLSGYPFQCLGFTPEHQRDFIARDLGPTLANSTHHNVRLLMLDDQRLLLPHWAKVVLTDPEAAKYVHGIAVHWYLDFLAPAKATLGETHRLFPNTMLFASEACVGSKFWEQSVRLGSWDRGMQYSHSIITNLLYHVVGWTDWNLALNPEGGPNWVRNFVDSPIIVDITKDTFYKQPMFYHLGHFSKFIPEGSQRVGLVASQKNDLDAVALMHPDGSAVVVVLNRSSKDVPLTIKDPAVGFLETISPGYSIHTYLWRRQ
Sequence of Dual specificity protein kinase CLK4 (Homo sapiens) (Q9HAZ1 whole entry, looked up): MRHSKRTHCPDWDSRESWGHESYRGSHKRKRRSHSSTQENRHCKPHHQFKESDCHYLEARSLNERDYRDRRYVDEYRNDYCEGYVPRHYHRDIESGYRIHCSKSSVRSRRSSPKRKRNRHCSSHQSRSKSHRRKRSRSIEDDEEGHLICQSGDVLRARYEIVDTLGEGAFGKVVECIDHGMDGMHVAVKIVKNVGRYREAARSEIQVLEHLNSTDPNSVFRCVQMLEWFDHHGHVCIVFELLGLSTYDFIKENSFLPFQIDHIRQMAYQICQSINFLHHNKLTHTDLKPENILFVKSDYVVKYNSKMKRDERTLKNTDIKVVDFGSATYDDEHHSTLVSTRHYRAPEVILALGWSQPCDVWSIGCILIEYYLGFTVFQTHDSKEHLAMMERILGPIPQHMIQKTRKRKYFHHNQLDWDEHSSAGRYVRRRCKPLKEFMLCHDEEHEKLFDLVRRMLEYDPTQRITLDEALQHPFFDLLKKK

Structure (SMILES)	Potency [1]	activity change, negative = inhibition [2]	Potency [3]	activity change, negative = inhibition [4]	activity, negative = inhibition [5]	Potency [6]	Potency [7]	outcome [8]	Potency [9]	activity change, negative = inhibition [10]	max response [10, 17]	max response [10, 18]	Potency [11]	Potency [12]	Potency [13]	Potency [14]	Potency [15]	Potency [16]
FC(F)(F)c1ccccc1-c1cc(NCCN2CCOCC2)ncn1	> 11.4 µM (inactive)	10.7% (inactive)	12.6 µM (active)	27.7% (inactive)	14.2% (inactive)	> 46 µM (inactive)	> 46 µM (inactive)	inactive	inactive	5.67% (inactive)	25.8%	30.8%	inactive	inactive	inactive	inactive	–	–
Cn1c(=O)c(-c2cc(F)cc(F)c2)nc2cnc(N3CCOCC3)nc21	> 11.4 µM (inactive)	-11% (inactive)	5.01 µM (active)	14.4% (inactive)	-1.78% (inactive)	> 9.22 µM (inactive)	> 46 µM (inactive)	inactive	inactive	4.75% (inactive)	16.8%	22.4%	inactive	inactive	inactive	inactive	inactive	–
COc1ccc(Oc2ncc3nc(C)c(=O)n(-c4ccccc4)c3n2)cc1	> 11.4 µM (inactive)	-15.8% (inactive)	7.94 µM (active)	-10.3% (inactive)	-5.69% (inactive)	> 9.22 µM (inactive)	> 46 µM (inactive)	inactive	inactive	6.06% (inactive)	10.7%	17.1%	inactive	inactive	inactive	inactive	–	inactive
Cc1cnc(CNc2ccnc(-c3c(C)noc3C)n2)cn1	> 11.4 µM (inactive)	1.51% (inactive)	12.6 µM (active)	10.3% (inactive)	1.5% (inactive)	> 46 µM (inactive)	> 46 µM (inactive)	inactive	inactive	7.48% (inactive)	24.6%	37.5%	inactive	inactive	inactive	inactive	inactive	inactive
Cc1noc(C)c1-c1cc(NC2CCNCC2)ncn1	> 11.4 µM (inactive)	8.23% (inactive)	0.126 µM (active)	8.17% (inactive)	5.01% (inactive)	> 46 µM (inactive)	> 46 µM (inactive)	inactive	inactive	3.45% (inactive)	-17.1%	-14.9%	inactive	inactive	inactive	inactive	inactive	–
COc1ccc(CNc2ccnc(-c3ccc4c(c3)OCO4)n2)c(OC)c1	> 11.4 µM (inactive)	-15% (inactive)	1.26 µM (active)	-5.96% (inactive)	-2.09% (inactive)	> 46 µM (inactive)	> 46 µM (inactive)	inactive	–	4.67% (inactive)	13.5%	17.1%	inactive	inactive	inactive	inactive	inactive	inactive
COc1ccc(-n2c(=O)c(C)nc3cnc(OC)nc32)cc1	> 11.4 µM (inactive)	13.3% (inactive)	inactive	3.92% (inactive)	-15.2% (inactive)	> 9.22 µM (inactive)	> 46 µM (inactive)	inactive	inactive	4.38% (inactive)	12%	18.2%	inactive	inactive	inactive	inactive	inactive	inactive
CC(=O)NCCNc1cc(-c2ccccc2CN(C)C)ncn1	> 11.4 µM (inactive)	3.33% (inactive)	inactive	-5.44% (inactive)	2.18% (inactive)	> 46 µM (inactive)	> 46 µM (inactive)	inactive	inactive	-0.819% (inactive)	11.1%	8.32%	inactive	inactive	inactive	inactive	inactive	–
